# Unmarked numbers belong to inactive results.
# Key:
# Assay in all cases: log2 ratio of Biotin-Ahx-Ub-VS probe labelling (fragment/DMSO); higher = less target engagement (more negative = stronger competition), active = hit call of the paper (q ≤ 0.05, log2 ratio ≤ -1)
# Conditions in all cases: compound concentration: 200 uM; treatment time: 3 h
# OTUD6B = biological target: T1, OTUD6B (UniProt Q8N6M0)
# T1 sequence (whole entry): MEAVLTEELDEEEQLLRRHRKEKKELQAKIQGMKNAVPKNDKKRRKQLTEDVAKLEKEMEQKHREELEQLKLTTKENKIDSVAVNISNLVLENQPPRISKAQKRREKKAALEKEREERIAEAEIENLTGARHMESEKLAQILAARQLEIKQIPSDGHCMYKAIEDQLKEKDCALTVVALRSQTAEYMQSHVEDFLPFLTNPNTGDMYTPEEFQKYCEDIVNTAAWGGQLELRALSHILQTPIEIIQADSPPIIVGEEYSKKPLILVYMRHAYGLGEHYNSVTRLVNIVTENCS
# Outline: (§1)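 The table lists average log2 ratios of fragment over vehicle, from an unpaired t-test on global-median-normalised Spectronaut label-free quantities. Proteins with ≥2 unique peptides were used. Samples were HEK293T lysate (495 µg) treated in triplicate with fragment at 200 µM or vehicle for 3 h, then with Biotin-Ahx-Ub-VS (0.5 µM final) for 1 h, with labelled DUBs NeutrAvidin-enriched and run by diaPASEF LC-MS/MS.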
# OTUD7B = biological target: T2, OTUD7B (UniProt Q6GQQ9)
# T2 sequence (whole entry): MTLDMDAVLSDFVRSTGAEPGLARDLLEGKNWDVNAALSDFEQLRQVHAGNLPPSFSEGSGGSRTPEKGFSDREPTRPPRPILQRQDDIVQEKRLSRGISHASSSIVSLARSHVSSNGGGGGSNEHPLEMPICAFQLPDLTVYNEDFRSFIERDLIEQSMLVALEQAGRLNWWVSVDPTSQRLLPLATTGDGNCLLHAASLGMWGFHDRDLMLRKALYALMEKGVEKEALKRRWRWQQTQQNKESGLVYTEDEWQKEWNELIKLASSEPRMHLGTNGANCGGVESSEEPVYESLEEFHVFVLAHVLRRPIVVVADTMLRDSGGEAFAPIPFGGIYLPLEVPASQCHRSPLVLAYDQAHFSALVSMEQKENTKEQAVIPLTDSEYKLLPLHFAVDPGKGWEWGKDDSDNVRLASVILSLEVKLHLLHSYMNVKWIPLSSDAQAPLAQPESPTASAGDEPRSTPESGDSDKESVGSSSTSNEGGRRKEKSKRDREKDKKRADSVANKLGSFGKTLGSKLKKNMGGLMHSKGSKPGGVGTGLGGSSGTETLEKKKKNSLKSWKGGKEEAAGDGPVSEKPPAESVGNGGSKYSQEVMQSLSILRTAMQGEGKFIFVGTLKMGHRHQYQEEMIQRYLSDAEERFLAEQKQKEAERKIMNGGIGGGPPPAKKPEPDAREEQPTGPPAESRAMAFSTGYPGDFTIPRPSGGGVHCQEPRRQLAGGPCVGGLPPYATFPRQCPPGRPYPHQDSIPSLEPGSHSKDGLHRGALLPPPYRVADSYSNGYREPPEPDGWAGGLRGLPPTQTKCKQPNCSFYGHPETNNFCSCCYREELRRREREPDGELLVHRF
# Outline: as §1
# PRPF8 = PRPF8 (UniProt Q6P2Q9)
# Outline: as §1
# PSMD7 = biological target: T3, PSMD7 (UniProt P51665)
# T3 sequence (whole entry): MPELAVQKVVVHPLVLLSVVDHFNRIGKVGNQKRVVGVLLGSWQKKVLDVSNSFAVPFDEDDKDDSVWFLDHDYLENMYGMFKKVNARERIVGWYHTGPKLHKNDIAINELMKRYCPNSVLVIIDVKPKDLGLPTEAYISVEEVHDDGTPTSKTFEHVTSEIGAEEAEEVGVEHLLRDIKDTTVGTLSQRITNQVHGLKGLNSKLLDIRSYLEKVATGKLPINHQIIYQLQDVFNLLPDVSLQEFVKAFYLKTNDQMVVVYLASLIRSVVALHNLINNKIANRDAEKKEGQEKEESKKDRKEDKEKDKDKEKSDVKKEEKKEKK
# Outline: as §1
# UCHL1 = UCHL1 (UniProt P09936)
# Outline: as §1
# UCHL3 = biological target: T4, UCHL3 (UniProt P15374)
# T4 sequence (whole entry): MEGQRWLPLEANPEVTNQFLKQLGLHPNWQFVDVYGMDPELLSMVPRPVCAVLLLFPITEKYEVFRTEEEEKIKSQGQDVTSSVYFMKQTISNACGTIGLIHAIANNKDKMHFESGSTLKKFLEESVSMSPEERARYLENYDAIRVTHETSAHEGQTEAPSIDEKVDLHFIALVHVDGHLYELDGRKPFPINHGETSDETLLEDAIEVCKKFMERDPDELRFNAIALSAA
# Outline: as §1
# UCHL5 = biological target: T5, UCHL5 (UniProt Q9Y5K5)
# T5 sequence (whole entry): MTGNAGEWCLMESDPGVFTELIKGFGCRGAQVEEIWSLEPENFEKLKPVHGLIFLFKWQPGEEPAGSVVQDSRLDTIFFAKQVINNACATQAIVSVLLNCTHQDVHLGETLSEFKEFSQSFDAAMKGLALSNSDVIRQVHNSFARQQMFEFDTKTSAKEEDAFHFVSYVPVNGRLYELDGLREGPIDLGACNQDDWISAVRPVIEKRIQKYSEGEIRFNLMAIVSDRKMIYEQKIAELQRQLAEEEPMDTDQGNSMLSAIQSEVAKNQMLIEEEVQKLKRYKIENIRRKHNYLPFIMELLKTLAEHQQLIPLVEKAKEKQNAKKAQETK
# Outline: as §1
# USP10 = USP10 (UniProt Q14694)
# Outline: as §1
# USP15 = biological target: T6, USP15 (UniProt Q9Y4E8)
# T6 sequence (whole entry): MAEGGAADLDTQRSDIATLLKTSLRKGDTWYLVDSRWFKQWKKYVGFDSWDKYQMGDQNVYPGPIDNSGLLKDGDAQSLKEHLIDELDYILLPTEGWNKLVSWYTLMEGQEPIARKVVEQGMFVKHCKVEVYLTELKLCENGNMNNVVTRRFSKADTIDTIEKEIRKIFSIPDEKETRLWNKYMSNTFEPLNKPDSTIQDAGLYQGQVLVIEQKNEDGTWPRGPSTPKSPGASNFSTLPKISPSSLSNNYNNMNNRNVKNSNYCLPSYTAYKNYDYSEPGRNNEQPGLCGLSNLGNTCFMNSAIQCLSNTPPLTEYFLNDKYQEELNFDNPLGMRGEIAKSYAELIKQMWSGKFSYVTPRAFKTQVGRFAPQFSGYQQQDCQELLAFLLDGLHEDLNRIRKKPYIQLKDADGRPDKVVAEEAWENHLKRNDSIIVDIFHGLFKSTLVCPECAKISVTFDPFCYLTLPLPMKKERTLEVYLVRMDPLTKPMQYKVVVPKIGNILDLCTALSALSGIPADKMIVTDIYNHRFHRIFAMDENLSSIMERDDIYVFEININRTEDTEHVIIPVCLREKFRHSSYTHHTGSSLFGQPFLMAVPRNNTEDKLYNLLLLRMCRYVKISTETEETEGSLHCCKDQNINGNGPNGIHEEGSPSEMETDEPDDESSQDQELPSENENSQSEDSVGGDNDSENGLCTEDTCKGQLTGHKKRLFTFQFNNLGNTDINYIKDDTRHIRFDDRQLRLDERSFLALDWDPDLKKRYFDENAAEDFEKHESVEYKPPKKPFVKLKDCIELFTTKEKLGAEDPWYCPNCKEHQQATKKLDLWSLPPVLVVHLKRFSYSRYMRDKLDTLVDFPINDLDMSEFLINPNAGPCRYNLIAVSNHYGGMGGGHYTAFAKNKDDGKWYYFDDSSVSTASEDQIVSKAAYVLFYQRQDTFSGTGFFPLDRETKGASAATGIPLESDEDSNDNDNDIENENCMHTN
# Outline: as §1
# USP16 = USP16 (UniProt Q9Y5T5)
# Outline: as §1
# UCHL1, sequence (P09936 whole entry, looked up): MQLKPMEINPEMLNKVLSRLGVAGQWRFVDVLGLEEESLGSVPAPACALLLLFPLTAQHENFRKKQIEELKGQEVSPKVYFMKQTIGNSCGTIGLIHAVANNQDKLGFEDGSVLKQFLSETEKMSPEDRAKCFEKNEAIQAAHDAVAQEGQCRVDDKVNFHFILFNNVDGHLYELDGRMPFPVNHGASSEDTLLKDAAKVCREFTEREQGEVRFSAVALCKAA
# USP16, sequence (Q9Y5T5 whole entry, looked up): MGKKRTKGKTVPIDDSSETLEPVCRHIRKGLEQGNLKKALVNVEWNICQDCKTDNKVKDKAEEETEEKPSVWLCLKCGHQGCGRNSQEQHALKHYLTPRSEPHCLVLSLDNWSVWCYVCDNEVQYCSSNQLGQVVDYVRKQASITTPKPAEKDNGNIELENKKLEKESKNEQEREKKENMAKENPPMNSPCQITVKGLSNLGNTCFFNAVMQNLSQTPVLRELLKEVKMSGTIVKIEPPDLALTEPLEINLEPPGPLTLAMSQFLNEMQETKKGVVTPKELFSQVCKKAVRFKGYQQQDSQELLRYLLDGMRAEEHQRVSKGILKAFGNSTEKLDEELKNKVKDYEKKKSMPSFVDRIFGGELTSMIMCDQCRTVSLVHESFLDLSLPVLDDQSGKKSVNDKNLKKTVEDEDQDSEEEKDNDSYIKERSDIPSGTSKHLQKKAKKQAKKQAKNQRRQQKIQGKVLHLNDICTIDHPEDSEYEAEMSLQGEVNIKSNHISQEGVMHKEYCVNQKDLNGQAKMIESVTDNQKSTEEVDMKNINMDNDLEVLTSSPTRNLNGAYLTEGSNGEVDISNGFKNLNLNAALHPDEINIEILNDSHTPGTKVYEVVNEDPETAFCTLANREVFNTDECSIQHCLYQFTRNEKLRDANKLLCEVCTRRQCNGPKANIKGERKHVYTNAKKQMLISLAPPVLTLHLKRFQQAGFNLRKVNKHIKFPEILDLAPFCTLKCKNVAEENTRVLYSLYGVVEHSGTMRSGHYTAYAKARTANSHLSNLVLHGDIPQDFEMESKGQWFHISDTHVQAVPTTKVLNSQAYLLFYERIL
# USP10, sequence (Q14694 whole entry): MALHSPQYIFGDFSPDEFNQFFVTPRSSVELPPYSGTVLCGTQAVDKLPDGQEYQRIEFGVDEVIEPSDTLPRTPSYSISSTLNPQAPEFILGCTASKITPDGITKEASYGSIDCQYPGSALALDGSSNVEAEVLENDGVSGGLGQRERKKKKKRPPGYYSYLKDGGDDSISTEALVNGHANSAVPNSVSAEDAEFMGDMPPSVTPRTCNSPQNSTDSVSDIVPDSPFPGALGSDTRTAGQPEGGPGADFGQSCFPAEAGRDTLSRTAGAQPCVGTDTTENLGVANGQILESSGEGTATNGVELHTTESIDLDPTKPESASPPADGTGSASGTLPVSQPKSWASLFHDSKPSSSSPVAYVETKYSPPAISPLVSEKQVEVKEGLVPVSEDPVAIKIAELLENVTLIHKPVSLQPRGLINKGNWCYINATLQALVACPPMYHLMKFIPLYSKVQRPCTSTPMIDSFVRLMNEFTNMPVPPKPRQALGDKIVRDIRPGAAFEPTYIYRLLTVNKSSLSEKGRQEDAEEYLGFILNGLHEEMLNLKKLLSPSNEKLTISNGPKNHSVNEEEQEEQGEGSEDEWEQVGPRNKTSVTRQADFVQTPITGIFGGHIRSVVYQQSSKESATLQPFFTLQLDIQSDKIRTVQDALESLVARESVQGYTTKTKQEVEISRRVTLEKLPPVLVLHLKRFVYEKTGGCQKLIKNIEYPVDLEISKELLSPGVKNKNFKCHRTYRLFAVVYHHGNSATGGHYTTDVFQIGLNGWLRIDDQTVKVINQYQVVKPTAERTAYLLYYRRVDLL
smiles,measurement,setting,value
NC(=O)C1CCCN(C(=O)CCl)C1 (stereo not given),log2 ratio of Biotin-Ahx-Ub-VS probe labelling,OTUD6B,0.0096
same,log2 ratio of Biotin-Ahx-Ub-VS probe labelling,OTUD7B,-0.633
same,log2 ratio of Biotin-Ahx-Ub-VS probe labelling,PRPF8,0.0408
same,log2 ratio of Biotin-Ahx-Ub-VS probe labelling,PSMD7,-0.26
same,log2 ratio of Biotin-Ahx-Ub-VS probe labelling,UCHL1,-1.4 (active)
same,log2 ratio of Biotin-Ahx-Ub-VS probe labelling,UCHL3,0.133
same,log2 ratio of Biotin-Ahx-Ub-VS probe labelling,UCHL5,0.0623
same,log2 ratio of Biotin-Ahx-Ub-VS probe labelling,USP10,-0.05
same,log2 ratio of Biotin-Ahx-Ub-VS probe labelling,USP15,-0.0343
same,log2 ratio of Biotin-Ahx-Ub-VS probe labelling,USP16,-0.387

# — the supplement of paper PMC11732987, “Enantioselective OTUD7B fragment discovery through chemoproteomics screening and high-throughput optimisation” (Communications Chemistry, 2025)
